LASV entry inh: blocks Lassa virus binding to or entry into cells | Lassa virus pseudotype entry inhibition, cell reporter | Potency, µM (series often up to 37.9 µM), inactives show at the highest dose activity change, negative = inhibition, usual class: inhibitors | 300,000 compounds, 1.2% hits | AID 540256; calls by dose curve; tested in HEK293 cells; also: potency is read from the fitted curve at half-maximal effect; nearly all actives have a fitted effect of over 50% in size
FMDV inh: foot and mouth disease virus antiviral activity | FMDV antiviral cell-based qHTS | Potency, µM (titrated, usually from 57.9 µM), without a hit: top-dose activity change, negative = inhibition, usual class: inhibitors | 410,000 compounds, 1.2% hits | AID 1159524; calls by dose curve; tested in HEK293T cells; also: read-out not given here; potency is read from the fitted curve at half-maximal effect; nearly all actives have a fitted effect of over 45% in size
Marburg entry inh: Marburg virus entry inhibition. Marburg virus pseudotyped entry inhibition, cell reporter. Potency, µM (doses to about 37.8 µM), without a hit: at the highest dose activity change, negative = inhibition, usual class: inhibitors. 300,000 compounds, 1.8% hits; calls by dose curve; tested in HEK293 cells; also: potency is read from the fitted curve at half-maximal effect
HCMV antiviral: blocks human cytomegalovirus replication. AID 1259415. activity change, negative = inhibition, % at 57.5 µM. 410,000 compounds, 4.5% hits. HFF cells, HCMV-luciferase reporter, 72 h; stronger effect = lower value; in the data active = activity change below about -60%; inconclusive = no clear call, values can overlap the other calls; inactive = above about -39%
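Inhibition of viral replication was scored as loss of reporter luminescence in HFFs infected with HCMV-luciferase (MOI 1 PFU/cell) for 72 h; compounds tested at 2 doses, normalized to buffer and Salinomycin controls.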
* hit, by the source's call; ? = inconclusive; nt = not tested or not shown; [ ] = dose if it differs, or a comment. Most compounds without a hit are left out; they make up all but 6.2% or so of the library. % is scaled to controls: 0 for no effect and ±100 for the full control effect.

SMILES	LASV entry inh	FMDV inh	Marburg entry inh	HCMV antiviral
N#CC1=C(SCC(=O)c2ccc(Cl)cc2)NC2=C(C(=O)CCC2)C1c1ccco1 (stereo not given)	?	?	?	-39.9
COC(=O)c1cccc(C23CC4(C2)[C@H](CN(Cc2ccc(C(F)(F)F)cc2)[C@@H]4c2ccccc2)C3c2ccc(C(F)(F)F)cc2)c1 (stereo not given in full)	nt	0.0%	nt	-94.2*
O=C(NCC(c1ccco1)N1CCN(c2ccccc2)CC1)c1ccc2c(c1)OCO2 (stereo not given)	-23.0%	-24.8%	0.3%[46.1 µM]	-7.0
CC(=O)c1cccc(NC(=O)C(=O)Nc2cccc3ccccc23)c1	-28.3%	78.6%	?	-60.3*
CCNC(=S)N1CCN(CC(=O)Nc2ccc(OC)cc2)CC1	-3.0%	-14.4%	-6.0%[46.1 µM]	-20.7
CC(=O)c1ccc(NC(=O)Nc2ccc3c(c2)N(C)C(=O)CS3)cc1	21.1%	-25.4%	8.9%	10.7
CC1CCc2c(sc(NC(=O)CSc3ncn[nH]3)c2C#N)C1 (stereo not given)	nt	?	nt	-66.1*
CC(=O)c1sc2nc(-c3cccs3)cc(C(F)(F)F)c2c1N	2.5%	-7.4%	0.0%	12.0
CN1CCN(CC(=O)Nc2nc(-c3ccccc3)cs2)CC1	-25.7%	5.2%	13.2%	179.8
c1ccc(CCN2CCC(N3CCN(c4ccccc4)CC3)CC2)cc1	-24.4%	-24.5%	-4.0%	7.0
CC1=C(c2ccc(C)cc2)S(=O)(=O)N(Cc2ccc(C(=O)NCc3ccccc3F)cc2)C1=O	-0.6%[46.1 µM]	-17.1%	nt	-1.4
Cc1cccc(NS(=O)(=O)c2ccc(C(=O)NCC3(N4CCCCC4)CCCCC3)cc2)c1C	?	1.3%	11.2µM*	-34.5
COc1ccc(CNC(=O)C2CCN(C(=O)c3ccc(F)cc3)CC2)cc1OC	nt	-21.6%	nt	-22.9
Cc1ccccc1C1(CC(=O)N2CC3(C)CC2CC(C)(C)C3)CC(=O)N(Cc2cccnc2)C1=O (stereo not given)	nt	12.2%	nt	nt
CCN1C(=O)C(=Cc2ccc(C)s2)C(=O)N(CC)C1=S	?	39.8µM*	?	32.0
Fc1ccccc1NC(=S)NNc1ncc(C(F)(F)F)cc1Cl	?	?	7.94µM*	-39.2
S=C(NCc1cccnc1)Nc1ccc(Oc2ccccc2)cc1	nt	0.1%	nt	-70.8*
Cc1ccc(N2C(=O)C3C(C2=O)C2C=CC3C23CC3)cc1 (stereo not given)	0.5%	25.8%	12.5%	19.3
O=C(O)CCCCNCc1ccccc1	14.2%	nt	13.6%	-11.5
COc1cccc(CN2C(=O)NC(C)(C3CCN(Cc4cc(Cl)ccc4O)CC3)C2=O)c1OC (stereo not given)	nt	-23.5%	nt	nt
CCCCCCN1C[C@H](O)[C@@H](n2cc(-c3ccc(F)cc3)nn2)C[C@H]1c1ccccc1	15.8µM*	nt	nt	nt
CC(=O)Nc1c(C(=O)Nc2cccc(C)c2)nnn1-c1ccc(C)cc1	?	10.6%	16.3%[46.1 µM]	-61.9*
COc1cc(/C=C(/C#N)c2nc3ccccc3[nH]2)ccc1OCc1ccc(C(=O)O)o1	12.9%	3.5%	?	-18.2
O=c1c(C=NCCN2CCNCC2)c(O)n(C2CCCCC2)c(=O)n1C1CCCCC1	17.4%[14.3 µM]	-17.4%	20.6µM*	nt
Cc1ccc(Cl)c(OCC(=O)Nc2ccccc2C(=O)NC2CC2)c1	nt	-22.7%	nt	-100.1*
SMILES	LASV entry inh	FMDV inh	Marburg entry inh	HCMV antiviral
CC(=O)c1c(C)c2c(n1CCN(C)C)CCCC2	3.9%	-18.7%	?	21.9
CCOC(=O)Cn1cnc2sc(C(=O)OC)c(C)c2c1=O	6.5%	3.9%	8.2%	-34.3
Cc1ccc(Oc2ccc(S(=O)(=O)N3CCOCC3)cc2C(N)=O)c(-n2nc3ccccc3n2)c1	?	-23.0%	?	-84.9*
COC(=O)c1cc(=O)c2c(C)nc(C(Cl)(Cl)Cl)nc2[nH]1	-0.8%	?	27.5%[46.1 µM]	-99.8*
CCOC(=O)[C@]12Cc3cc(Cl)ccc3[C@H]1N(CC(=O)OC)C(=O)c1ccccc12	nt	10µM*	nt	nt
Cc1cc(C)n2nc(SCC(=O)N/N=C/c3ccccn3)nc2n1	11.3%	-20.7%	?	-9.3
O=c1c(Cl)c(N2CCN(c3ccccc3)CC2)cnn1C12CC3CC(CC(C3)C1)C2	?	0.0%	?	?
Cc1ccc2c(c1)c(C1=c3ccccc3=NC1=O)c(O)n2C	nt	?	nt	110.9
O=S(=O)(c1ccc(Br)cc1)N1CCN(c2cc(-c3ccccc3)nc3ncnn23)CC1	?	-16.9%	?	?
Cc1c(C(=O)N2CCC2)oc2c(F)cccc12	6.8%	-15.6%	2.1%	-18.9
COc1ccc(C2CC(c3ccc([N+](=O)[O-])cc3)=NN2C(=O)c2ccccc2)cc1OC (stereo not given)	nt	-15.9%	nt	-26.9
CCN(CCCNC(=O)c1cc2c(=O)[nH]c3ccc(C)cc3c2s1)c1ccc(C)cc1	12.1%[46.1 µM]	-9.4%	-10.4%[46.1 µM]	-18.4
COc1ccc(-c2cc(C#N)nc(Oc3ccc(Cl)cc3)n2)cc1	?	-26.9%	?	-33.3
O=C(/C=C/c1ccc([N+](=O)[O-])cc1)c1cccs1	nt	1.6%	nt	-76.1*
Cc1cc(C(=O)O/N=C(\N)c2ccc(C(C)(C)C)cc2)no1	nt	27.3%	nt	-69.4*
O=C(Nc1ccc2c(c1)CCCN2C(=O)c1cccs1)c1c(F)cccc1F	?	?	nt	-74.6*
C=CCOc1cccc(/C=N/NC(=O)C(=O)NCc2ccco2)c1	?	-3.8%	-28.4%	46.8
COCCN(Cc1cc2cc(C)ccc2[nH]c1=O)S(=O)(=O)c1ccc(Cl)cc1	nt	-15.1%	nt	-92.0*
Cc1ccc(-n2c(=O)c3ccc(C(=O)NCc4ccccc4Cl)cc3n(CC(=O)Nc3cccc(Cl)c3)c2=O)cc1	?	0.0%	20.0%[46.1 µM]	-1.9
CCOc1ccc(NC(=O)c2c3c(nc4ccccc24)CCC3)cc1	23.2%[46.1 µM]	5.5%	-16.8%[46.1 µM]	-17.4
CN1C(c2ccccc2)CC(C)(O)CC1c1ccccc1 (stereo not given)	nt	nt	nt	-33.4
COc1ccc(C(=O)NCCCNC(=O)c2cnccn2)cc1	7.5%[46.1 µM]	-11.1%	11.4%[46.1 µM]	-15.3
O=S(CCc1ccncc1)Cc1ccccc1 (stereo not given)	22.5%	-2.4%	3.1%	-10.9
CCOc1ccc2nc(N3CCCC(C(=O)NCCc4ccc(C)cc4)C3)sc2c1 (stereo not given)	nt	13.1%	2.7%[46.1 µM]	3.1
COc1cc(/C=N/NC(=O)c2sc(N)c(C#N)c2C)cc(Br)c1O	?	-7.1%	?	-67.0*
SMILES	LASV entry inh	FMDV inh	Marburg entry inh	HCMV antiviral
CC(=O)NC1c2ccccc2C(=O)N1Cc1ccccc1 (stereo not given)	nt	11.1%	nt	9.3
COc1ccc(N2CCN(C(C)C(=O)N3CC(C)OC(C)C3)CC2)cc1 (stereo not given)	0.4%	-6.8%	-0.5%[46.1 µM]	-9.3
Oc1ccc(/C=N/NP(=S)(c2ccccc2)c2ccccc2)cc1	-7.9%	16.0%	?	-16.6
CCOC(=O)N1CCC(NC(=O)c2cnn(-c3cccc(C)c3)c2-n2cccc2)CC1	-19.0%[46.1 µM]	?	nt	0.0
O=[N+]([O-])c1ccc(COc2ccc(-c3[nH]ncc3-c3ccc(Cl)cc3)c(O)c2)cc1	?	31.6µM*	?	-6.9
COc1ccccc1NC(=O)Cn1c(=O)c(N(C)C)c(N)n(C)c1=O	5.1%	-8.3%	12.1%[46.1 µM]	-23.5
